NADH enzymes: blocks coupling enzymes of NAD/NADH assays. coupled PK/LDH NADH assays, four targets. IC50, µM (highest dose often 10 µM). 65,000 compounds, 0.02% hits;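 active = single-dose screening hits from any of four coupled enzyme assays that gave an IC50 when retested across doses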;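 note: the DPM-DC format reads NADH fluorescence rather than 340 nm absorbance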
Fluor 339 460: intrinsic fluorescence of library compounds, ex339/em460 – biochemical, MLSMR library, data from DPM-DC assay, artefact control, profiling panel; compound autofluorescence, ex339/em460 nm, NADH buffer; active compounds read high; 1 = no-compound wells, NADH background; fluorescence fold increase at 10 µM; 65,000 compounds, 5.5% hits;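 active = at 10 µM, mean starting fluorescence two-fold or more over control wells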;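 note: signal is the first read of a kinetic run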
PMK inhibit: S. pneumoniae PMK inhibition. purified PMK, PK/LDH-coupled NADH absorbance 340 nm. inhibition, % at 10 µM. 65,000 compounds, 0.49% hits;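 active = top-ranked compounds by inhibition in the single 10 µM screen, taking a fixed number of the strongest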
Abs 340nm: compounds absorbing at 340 nm | compound absorbance at 340 nm, fold over control | fold change at 10 µM | 65,000 tested, under 10 active | AID 708;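 active = at 10 µM dose, initial 340 nm absorbance at least 2 fold that of control wells; inactive = change under 2 fold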;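 note: initial absorbance extrapolated from kinetic A340 decline of NADH oxidation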
Spn MK inh: inhibitors of Streptococcus pneumoniae mevalonate kinase; inhibition, % at 10 µM; purified MK, PK/LDH-coupled NADH absorbance 340 nm; 65,000 compounds, 0.48% hits;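 active = ranked among the strongest by inhibition in the single 10 µM screen, a fixed top-ranked set picked for dose follow-up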
Spn DPM-DC inh: blocks S. pneumoniae diphosphomevalonate decarboxylase; 65,000 compounds, 0.49% hits; purified DPM-DC, PK/LDH coupled NADH fluorescence; calls only at 10 µM;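 active = the 320 compounds with the highest percent inhibition in the single-dose primary screen, excluding strongly autofluorescent ones, cut at about 32% in these data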;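 note: kinetic rate of NADH fluorescence loss reporting ADP formed by the decarboxylase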
Each line names hits and unclear results; the compound was inactive in the other large screens. Only some compounds are listed: those with a hit (about 6.3% of all), similar ones and a draw of the others.

COc1ccccc1-c1nc(-c2cccc(C)c2)no1	none
Cc1nc2cc(-c3cccc(F)c3)nn2c(N2CCOCC2)c1C	none
O=C(Cn1cnnn1)OCC(=O)c1ccc(Cl)s1	Fluor 339 460 2.3
CCOC(=O)CCCSc1nc2sc(C)c(C)c2c(=O)[nH]1	none
COc1ccc(-n2ncc3c(NCCCn4ccnc4)ncnc32)cc1	none
O=C(NCc1cccnc1)c1ccc2c(=O)n(CCCN3CCCC3=O)c(=S)[nH]c2c1	Spn DPM-DC inh active
COc1cc2cc(C(c3nnnn3Cc3ccc(F)cc3)N3CCCCCC3)c(=O)[nH]c2cc1OC (configuration not stated)	Fluor 339 460 2.1
CCOC(=O)c1c(NC(=O)c2ccoc2C)sc2c1CCC2	Fluor 339 460 2.2 (not shown: Spn DPM-DC inh)
CCCc1cc(C(=O)Nc2sc3c(c2C(=O)OCC)CCCC3)no1	Fluor 339 460 2.1 (not shown: Spn DPM-DC inh)
O=C(NCCN1CCN(c2ccccc2)CC1)c1ccc(NC(=O)C2CCCO2)cc1 (configuration not stated)	none
N#Cc1nc(-c2ccco2)oc1N1CCC(C(N)=O)CC1	Fluor 339 460 3.93 (not shown: Spn DPM-DC inh)
CCc1cc(=O)oc2cc(C)c3c(C)coc3c12	Fluor 339 460 2.43
COc1ccc2[nH]c(=O)c(CN(CCO)C(=O)c3ccccc3F)cc2c1	Fluor 339 460 2.9
COc1cccc(/C=N/n2c(SC)nnc2-c2ccccc2)c1OC	Fluor 339 460 2.1 (not shown: Spn DPM-DC inh)
O=C(Nc1ccccc1C(=O)N1CCN(Cc2ccccc2)CC1)c1ccccn1	none
Cc1ccc(-c2cc(C(=O)NCCCn3ccnc3)c3cc(Br)ccc3n2)o1	Fluor 339 460 2.9
COC(=O)c1cc2oc(C)cc2n1CC(=O)Nc1ccc(OC)c(OC)c1OC	none
CN(C)C(=O)CSc1cccc2cccnc12	Fluor 339 460 3.9 (not shown: Spn DPM-DC inh)
O=c1[nH]c2ccccc2nc1Cc1ccccc1	none
COCCNC(=O)C(c1ccc(C)o1)N(C(=O)c1snc(C(N)=O)c1N)c1cc(C)cc(C)c1 (configuration not stated)	Fluor 339 460 2.15
N#Cc1nc(COc2ccc(F)cc2)oc1N1CCCC1	none
CCOC(=O)c1sc(C)c2c1NC(C)(c1cccs1)NC2=O (configuration not stated)	Fluor 339 460 3 (not shown: Spn DPM-DC inh)
c1ccc2c(c1)NC1(CCCC1)n1c-2nc2ccccc21	Fluor 339 460 4.95 (not shown: Spn DPM-DC inh)
Cc1c(C(=O)NCc2ccc3c(c2)OCO3)sc2nc(-c3ccc(F)cc3)cn12	none
CCOC(=O)N1CCN(C(=O)CN(Cc2ccccc2)S(=O)(=O)c2ccc(OC)c(C)c2)CC1	Spn MK inh active
O/N=C1/CCc2cccc3cccc1c23	none
COc1cccc2[nH]c3c(N4CCN(Cc5ccc6c(c5)OCO6)CC4)ncnc3c12	Fluor 339 460 3.88 (not shown: Spn DPM-DC inh)
CCC(=O)Nc1ccc(-c2nnc(SCC(=O)NCC3CCCO3)n2C)cc1 (configuration not stated)	none
c1ccc(-c2ccc(OCCOCCn3cncn3)cc2)cc1	none
CCOC(=O)c1sc(=NC(=O)c2cc(OC)c(OC)c(OC)c2)n(C)c1C	Fluor 339 460 4.35 (not shown: Spn DPM-DC inh)
O=c1[nH]c2ccccc2nc1C(F)(F)C(F)F	Fluor 339 460 2.13 (not shown: Spn DPM-DC inh)
CCc1c(C)c2cc(Cl)c(O)c(CN(CC)CC)c2oc1=O	Fluor 339 460 3.7 (not shown: Spn DPM-DC inh)
O=C(Cn1cnc2ccccc2c1=O)NC1CCCc2ccccc21 (configuration not stated)	none
CCC(=O)N(CCc1ccccc1C)Cc1cc2cc3c(cc2[nH]c1=O)OCO3	Fluor 339 460 3.8 (not shown: Spn DPM-DC inh)
Cn1nnnc1SCC(=O)Nc1ccccc1N1CCCCC1	none
Cc1ccc(S(=O)(=O)c2cc3c(=O)n4cccc(C)c4nc3n(Cc3ccco3)c2=N)cc1C	Fluor 339 460 2.3
COc1ccc(N2CCN(C(=O)c3cn(C)c(=O)c4c3c3ccccc3n4C)CC2)cc1	none
NC(=O)C1CCN(C(=O)CSc2nc3c(c(-c4ccccc4)n2)CCCC3)CC1	none
Cc1ccc(-c2noc(CCC(=O)NCCN3CCc4ccccc4C3)n2)cc1	PMK inhibit 25
N=c1oc2ccccc2cc1-c1nc2ccccc2c(=O)[nH]1	none
COc1ccc(-c2cc(=O)oc3c(C)c(OCc4nn[nH]n4)ccc23)cc1	none
COC(=O)c1cnn2c(C(F)(F)F)cc(-c3ccc(F)cc3)nc12	Fluor 339 460 3.3 (not shown: Spn DPM-DC inh)
CCOc1ccccc1N1CCN(CC(O)COc2ccc3c(C)cc(=O)oc3c2)CC1 (configuration not stated)	none
OC1C[N+]2(CCCCC2)C1	none
Cc1cc2oc(=O)cc(COC(=O)c3cccc(N(C)C)c3)c2cc1C	Fluor 339 460 2.1 (not shown: Spn DPM-DC inh)
Cc1ccc2cc(CN(CCN3CCOCC3)C(=O)NCc3ccccc3)c(=O)[nH]c2c1C	Fluor 339 460 2.1
O=C(Nc1ccc(N2CCOCC2)cc1)Nc1ccc2nc(-c3ccco3)c(-c3ccco3)nc2c1	none
Cc1ccc(C2C=C(c3ccccc3OC(F)F)Nc3ncnn32)cc1 (configuration not stated)	Fluor 339 460 2.1
ONC(=Nc1ccccc1)C(=Nc1ccccc1)NO	none
O=C(OCC1CC(c2ccccn2)=NO1)c1ccc(Br)cc1 (configuration not stated)	none
Nc1nc(-c2nc3ccccc3[nH]2)cs1	none
COc1ccc2[nH]c(=O)c(-c3noc(-c4ccccc4)n3)cc2c1	Fluor 339 460 3.6 (not shown: Spn DPM-DC inh)
Cc1cc(-c2nc3ncccc3o2)ccc1N	Fluor 339 460 3 (not shown: Spn DPM-DC inh)
Cc1cc(NC(=O)c2cc(-c3ccncc3)nc3c(C)cccc23)no1	Fluor 339 460 2.7
CCCOC(=O)C1C2C=C[C@]3(CN(CCc4ccccc4)C(=O)[C@H]13)O2 (some centres not stated)	none
COc1ccccc1-n1nnnc1SCc1cc2c(cc1Br)OCO2	none
CCN(CC)CCN1C(=O)c2ccccc2NC1c1cccc(F)c1 (configuration not stated)	Fluor 339 460 2.07 (not shown: Spn DPM-DC inh)
CN1CCCN(Cc2ccccc2C(F)(F)F)CC1	Spn MK inh 57
O=C(OCCn1cncn1)c1cc2ccccc2oc1=O	none
COc1nc2cc(C)ccc2cc1-c1noc(-c2cccnc2)n1	none
